Compounds with a hit are over-represented: about 8% of the library has one in this group of screens.
SW480 rerep: induces DNA re-replication in SW480 colon adenocarcinoma cells | hit rate 1.8% among 340,000 | Potency, µM (titrated, usually from 46.1 µM), without a hit: at the top dose re-replication activation, actives largely listed as activators | SW480 DNA re-replication, Hoechst DNA content imaging, 48 h; further: % of control where 0% means no effect; nearly all actives have a fitted effect of over 55% in size
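Cells (250 per well) received 23 nL compound or DMSO by pin tool and were kept 48 hr at 37 C, 5% CO2. Nuclei were then stained with Hoechst for 40 min and scanned for DNA content.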
HT1080 IDH1KD tx: HT-1080 IDH1 knockdown cell toxicity (counter line); HT-1080 IDH1 knockdown viability, ATP luminescence, 48 h; Potency, µM (top dose mostly 46.1 µM), inactives show top-dose activity, negative = toxicity, usual class: cytotoxic; hit rate 2% among 360,000;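 further: 0% = DMSO wells and -100% = cell-free medium wells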
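Luminescent ATP read-out (CellTiter-Glo, 10 min at room temperature) after 48 h compound exposure at 37 °C gave viability of IDH1-knockdown HT-1080 cells. Activity was normalised to DMSO and cell-free wells, then fitted as concentration-response curves.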
KB-V1 cytotox: kills drug-selected multidrug resistant KB-V1 cells; KB-V1 MDR cells viability, CellTiter-Glo, 72 h; Potency, µM (series often up to 46.1 µM), hits mostly cytotoxic; hit rate 3.4% among 400,000; AID 1347076; further: on the % scale 0 is the no-effect control and ±100 the full control effect; nearly all actives have a fitted effect of over 60% in size
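In this primary screen, KB-V1 cells overexpressing P-gp are incubated with library compounds (lowest to highest concentration) for 72 h at 37 degrees C before a luminescent ATP viability read.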
KB-3-1 cytotox: KB-3-1 parental cell cytotoxicity. KB-3-1 viability, CellTiter-Glo ATP luminescence, 72 h. Potency, µM (top dose mostly 46.1 µM), most hits filed as cytotoxic. hit rate 1.4% among 400,000; further: on the % scale 0 is the no-effect control and ±100 the full control effect; nearly all actives have a fitted effect of over 60% in size
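KB-3-1 cells, DMEM (no phenol red) + 10% FBS; compound by pin transfer, 72 h, 37 °C. Readout: CellTiter-Glo luminescence after 10 min. Data normalized, curve-fitted.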
MCF10A rerep: induces DNA re-replication in MCF 10a normal breast cells; MCF 10A DNA re-replication, Hoechst nuclear intensity, 48 h; Potency, µM (doses to about 46.1 µM), for the others: at the top dose activity, positive = re-replication, usual class: activators; hit rate 2.9% among 350,000; further: % of control where 0% means no effect; nearly all actives have a fitted effect of over 50% in size
HT1080NT lethal: kills 2HG-producing HT-1080-NT fibrosarcoma cells; HT-1080-NT fibrosarcoma viability, CellTiter-Glo ATP luminescence, 48 h; Potency, µM (titrated, usually from 46.1 µM), for inactives: top-dose activity, negative = less viability, usual class: cytotoxic; hit rate 1.6% among 360,000; AID 686970;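 further: NT is the 2HG producing partner of a matched IDH1 knockdown line; 0% = DMSO-treated cells and -100% = media-only wells without cells; nearly all actives have a fitted effect of over 55% in size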
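Compounds were tested in concentration-response format on HT-1080-NT cells for 48 hours at 37 degrees C. Cell viability came from CellTiter-Glo luminescence; curves were classified by r2, response magnitude and activity.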
* hit, by the source's call; [ ] = another dose, or the depositor's remark. The call rests on the fitted dose curve; in most records, active means well fitted curve in the direction sought with a large enough effect; inconclusive means small, poorly fitted or top-dose-only effect, or another doubt; inactive means no such curve, though single readings can be large; an effect the other way counts as inactive or inconclusive. Potency means the concentration at half of the fitted maximal effect.

Results for COc1cc2nc(CN(C)Cc3ccc(SC)cc3)[nH]c(=O)c2cc1OC ?
SW480 rerep: 8%; HT1080 IDH1KD tx: -15%; KB-V1 cytotox: inconclusive; KB-3-1 cytotox: inactive; MCF10A rerep: 13%; HT1080NT lethal: -8%

Results for CCOC(=O)c1noc2nc(C)n(CC(=O)Nc3ccc(OC)c(Cl)c3)c(=O)c12 ?
KB-V1 cytotox: inactive; KB-3-1 cytotox: inactive

What do the screens show for `Cc1cccc(C)c1-n1ncc(C(=O)Nc2ccc3c(c2)OCCO3)c1C1CCN(C(=O)OC(C)(C)C)CC1`?
KB-V1 cytotox: inactive; KB-3-1 cytotox: inactive

Results for COc1ccc(-c2nnc(SCC(=O)Nc3ccccc3OC)o2)cc1 ?
SW480 rerep: inconclusive; HT1080 IDH1KD tx: inconclusive; KB-V1 cytotox: inactive; KB-3-1 cytotox: inactive; MCF10A rerep: 3%; HT1080NT lethal: inconclusive

What do the screens show for `COc1ccc(NC(=O)c2ccccc2)c([N+](=O)[O-])c1`?
SW480 rerep: inconclusive; HT1080 IDH1KD tx: -17%; KB-V1 cytotox: inconclusive; KB-3-1 cytotox: inactive; MCF10A rerep: inconclusive; HT1080NT lethal: -8%

Results for COC(=O)C1=CN(Cc2ccc(OC)c(OC)c2)C=C(C(=O)OC)C1c1ccc(O)cc1 ?
SW480 rerep: 99%; HT1080 IDH1KD tx: -12%; KB-V1 cytotox: inconclusive; KB-3-1 cytotox: inactive; MCF10A rerep: inconclusive; HT1080NT lethal: 1%

How did O=C(Nc1ccccc1)N(CCCN1CCOCC1)Cc1ccccc1F do in these assays?
SW480 rerep: -7%; HT1080 IDH1KD tx: 4%; KB-V1 cytotox: inactive; KB-3-1 cytotox: inactive; MCF10A rerep: -2%; HT1080NT lethal: 6%

How did COc1ccccc1-c1c(C)c(C)nc(N)c1C#N do in these assays?
SW480 rerep: -10%; HT1080 IDH1KD tx: -1%; KB-V1 cytotox: inactive; KB-3-1 cytotox: inactive; MCF10A rerep: -2%; HT1080NT lethal: 2%

What do the screens show for `CCOc1ccc(-c2nc3c(c(SCC(=O)N4CCCCC4)n2)Cc2cc(C)ccc2O3)cc1`?
KB-V1 cytotox: inconclusive; KB-3-1 cytotox: inactive

What do the screens show for `Cn1c(NC(=O)c2cccnc2)nc2ccccc21`?
SW480 rerep: -2%; HT1080 IDH1KD tx: -5%; KB-V1 cytotox: 16µM*; KB-3-1 cytotox: inactive; MCF10A rerep: 1%; HT1080NT lethal: -3%

What do the screens show for `Cc1c(C(=O)NCc2ccc3c(c2)OCO3)sc(=O)n1Cc1ccc(S(=O)(=O)N(C)C)cc1`?
HT1080 IDH1KD tx: inconclusive; KB-V1 cytotox: 2.9µM*; KB-3-1 cytotox: inconclusive; HT1080NT lethal: -22%

What do the screens show for `COc1ccc(-n2c(=O)[nH]c3cc(C(=O)NCCc4ccc(Cl)cc4)ccc3c2=O)cc1OC`?
SW480 rerep: inconclusive; HT1080 IDH1KD tx: -8%; KB-V1 cytotox: inactive; KB-3-1 cytotox: inactive; MCF10A rerep: 15µM*; HT1080NT lethal: 0%

How did O=C(O)Cc1ccc(NC(=O)c2ccc(NC(=O)C3CC3)cc2)cc1 do in these assays?
SW480 rerep: 18%; HT1080 IDH1KD tx: -23%; KB-V1 cytotox: inactive; KB-3-1 cytotox: inactive; MCF10A rerep: 7%; HT1080NT lethal: -6%

What do the screens show for `C=CCN(CC=C)C(=O)Nc1cc(Cl)ccc1OC`?
SW480 rerep: -2%; HT1080 IDH1KD tx: -14%; KB-V1 cytotox: 15µM*; KB-3-1 cytotox: inactive; MCF10A rerep: -3%; HT1080NT lethal: 15%

Results for CC(=O)N1N=C2c3ccccc3CCC2C1c1cccs1 (stereo not given) ?
SW480 rerep: -12%; HT1080 IDH1KD tx: 2%; KB-V1 cytotox: inactive; KB-3-1 cytotox: inactive; MCF10A rerep: -2%; HT1080NT lethal: -2%

Results for COc1ccc(C2=NN(C)C(=NCc3ccccc3)SC2)cc1 ?
SW480 rerep: 4%; HT1080 IDH1KD tx: 0%; KB-V1 cytotox: 23µM*; KB-3-1 cytotox: inconclusive; MCF10A rerep: 27%; HT1080NT lethal: -11%

How did O=C(Nc1ncc(Cc2ccc(C(F)(F)F)cc2)s1)c1ccc(-c2cccc([N+](=O)[O-])c2)o1 do in these assays?
HT1080 IDH1KD tx: -11%; KB-V1 cytotox: 4.6µM*; KB-3-1 cytotox: inactive; MCF10A rerep: inconclusive; HT1080NT lethal: -1%

What do the screens show for `Cc1ccc(-n2[nH]c3c4c(ccc3c2=O)C(=O)c2ccccc2C4=O)cc1`?
SW480 rerep: 13%; HT1080 IDH1KD tx: 20%; KB-V1 cytotox: inactive; KB-3-1 cytotox: inactive; MCF10A rerep: 2%; HT1080NT lethal: 24%

Results for COc1ccc(/C=N/NC(=O)CCn2c3ccccc3c3ccccc32)cc1O ?
SW480 rerep: 2%; HT1080 IDH1KD tx: inconclusive; KB-V1 cytotox: inactive; KB-3-1 cytotox: inconclusive; MCF10A rerep: 2%; HT1080NT lethal: 1.4µM*

Results for Cc1ccc(CNC(=O)CSc2nc3c(sc4ccccc43)c(=O)n2CCCOC(C)C)cc1 ?
KB-V1 cytotox: inactive; KB-3-1 cytotox: inactive

What do the screens show for `CN(C)c1ccc(C=Nc2ccc(/C=C3\C=Cc4ccccc43)cc2)cc1`?
KB-V1 cytotox: inactive; KB-3-1 cytotox: inactive

What do the screens show for `Nc1nnnn1/N=C/C(Br)=C/c1ccccc1`?
SW480 rerep: 2.8µM*; HT1080 IDH1KD tx: 9.2µM*; KB-V1 cytotox: inconclusive; KB-3-1 cytotox: inconclusive; MCF10A rerep: 2.6µM*; HT1080NT lethal: -30%

Results for O=C(CCSc1ccc(Cl)cc1)N1CCN(S(=O)(=O)c2ccccc2)CC1 ?
SW480 rerep: 5%; HT1080 IDH1KD tx: -11%; KB-V1 cytotox: 21µM*; KB-3-1 cytotox: inactive; MCF10A rerep: inconclusive; HT1080NT lethal: -8%

Results for O=C(NCCCOc1cccc(CN2CCCCC2)c1)c1ccc(Cl)c(Cl)c1 ?
SW480 rerep: 29µM*; HT1080 IDH1KD tx: 23µM*; KB-V1 cytotox: inactive; KB-3-1 cytotox: inactive; MCF10A rerep: inconclusive; HT1080NT lethal: 21µM*

How did COC(=O)c1c(CCl)noc1C(=O)NCC1CCCO1 (stereo not given) do in these assays?
SW480 rerep: 8%; HT1080 IDH1KD tx: 23µM*; KB-V1 cytotox: inactive; KB-3-1 cytotox: inactive; MCF10A rerep: -19%; HT1080NT lethal: -18%

How did Cc1ccc2nc(-c3sc4nc(C)ccc4c3N)[nH]c2c1 do in these assays?
SW480 rerep: inconclusive; HT1080 IDH1KD tx: -5%; KB-V1 cytotox: inactive; KB-3-1 cytotox: inactive; MCF10A rerep: 16µM*; HT1080NT lethal: 0%

What do the screens show for `COc1ccc(-c2cc(C3CC3)nc(N)c2C#N)cc1`?
SW480 rerep: 19%; HT1080 IDH1KD tx: -4%; KB-V1 cytotox: inactive; KB-3-1 cytotox: inactive; MCF10A rerep: 13%; HT1080NT lethal: -9%

What do the screens show for `COc1ccc(CN2CCc3c(c(=O)n4ncc(C(=O)N5CCN(c6ccc(F)cc6)CC5)c4n3C)C2)cc1`?
KB-V1 cytotox: inactive; KB-3-1 cytotox: inconclusive

Compound activity (PubChem BioAssay)
